Here are results for 96 compounds from PubChem BioAssay AID777 (Sanford-Burnham Center for Chemical Genomics, 2007).

Screen size: about 96,000 compounds; about 19,000 (20%) were called active. The list is a sample of the results. Values without a mark were called inactive.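 Rule for the calls: active = blocking of liver enzyme CYP2C9 beyond about 50% at 5 µM (limit read from the data); inactive = the rest.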

For this test, the target named is Cytochrome P450 2C9 (Homo sapiens) (UniProt P11712). Nature of the test: blockers of cytochrome P450 2C9 activity – biochemical, luminescence, ADME assay, primary screen (AID 777). The following applies: CYP2C9 Supersomes, luciferin-H conversion, at 5 µM, active compounds read high.
Sequence of Cytochrome P450 2C9 (Homo sapiens) (P11712 whole entry, looked up): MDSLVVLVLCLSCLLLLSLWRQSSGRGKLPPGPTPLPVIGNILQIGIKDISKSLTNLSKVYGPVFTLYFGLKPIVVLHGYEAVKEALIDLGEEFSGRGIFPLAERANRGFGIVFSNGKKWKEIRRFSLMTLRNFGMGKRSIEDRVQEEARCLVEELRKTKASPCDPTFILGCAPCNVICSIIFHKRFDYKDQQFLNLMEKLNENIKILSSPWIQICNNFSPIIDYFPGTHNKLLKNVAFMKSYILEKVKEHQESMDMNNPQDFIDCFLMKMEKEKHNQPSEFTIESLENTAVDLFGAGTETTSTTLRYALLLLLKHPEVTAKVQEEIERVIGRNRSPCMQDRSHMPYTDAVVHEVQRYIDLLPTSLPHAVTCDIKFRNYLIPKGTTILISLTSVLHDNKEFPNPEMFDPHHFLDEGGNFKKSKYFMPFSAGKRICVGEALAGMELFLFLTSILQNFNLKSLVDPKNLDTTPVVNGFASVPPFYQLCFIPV
Take `CCOc1ccc(S(=O)(=O)NCC2CCCO2)cc1` (stereo unspecified): the inhibition is 7.4%.

`CC1Cc2ccccc2N1C(=O)c1cc2sccc2n1Cc1ccccc1` (stereo unspecified): the inhibition is 61.6% (active).

`Cc1cc(C)nc(SCc2nnc(SCC(=O)OC3CCCCC3)o2)n1`: the inhibition was 7%.

Regarding `COC(=O)c1ccc(C2C3=C(Nc4nnnn42)c2ccccc2OC3)cc1` (stereo unspecified), the inhibition was 92.8% (active).

On to `COc1ccc(CCn2c(=N)c(C(=O)NCc3ccco3)cc3c(=O)n4cccc(C)c4nc32)cc1`, for which the inhibition is 14.3%.

For `Cn1c(SCC(=O)Nc2cccc(NC(=O)c3cccs3)c2)nnc1-c1ccncc1`, the inhibition is 89.8% (active).

Consider `COCCNC(=O)c1onc(CSc2cccc(C)c2)c1C(=O)O`, for which the inhibition is 30.2%.

In the case of `COc1ccc(/C(O)=C2\C(=O)C(=O)N(Cc3ccco3)C2c2ccc(OC)cc2OC)cc1` (stereo unspecified), the inhibition was 21.7%.

For the compound `Cc1ncn(C23CC4CC(CC(O)(C4)C2)C3)n1`, the inhibition is 10.7%.

As to `COC(=O)c1ccc(NC(=O)CSc2nnc(-c3ccncc3)n2C)cc1`, the inhibition is 57.2% (active).

For `CCNCc1cc2cc(C)ccc2[nH]c1=O`, the inhibition was 9.6%.

As for `CCc1c(C)[nH]c(=S)c(C#N)c1C`, the inhibition was 16%.

With `CCOc1c(Cl)cc(/C=N/O)cc1OC`, the inhibition was -30%.

As for `COCCn1c(SCc2nc3cc(OC)c(OC)cc3c(=O)[nH]2)nnc1-c1ccncc1`, the inhibition is -18.5%.

For the compound `CCC(C)NC(=O)C1CCC(=O)N1Cc1ccc(C)cc1` (stereo unspecified), the inhibition is 3.2%.

Regarding `COc1ccc(N2C(=O)CCC(C(=O)N(C)C3CCCCC3)C2c2ccc(OC)c(OC)c2)cc1` (stereo unspecified), the inhibition was 10.7%.

For `OC(COc1ccccc1)Cn1cc(Br)cn1` (stereo unspecified), the inhibition was 18.3%.

Take `Cc1ccc(C(=O)c2c(NC(=O)c3ccccc3)sc(C)c2C)cc1`: the inhibition is 43%.

With `Cc1nn(-c2ncc(C(F)(F)F)cc2Cl)c(=O)n1-c1ccccc1`, the inhibition was -45.3%.

Turning to `CCOC(=O)c1cn(CC(=O)Nc2ccc(C(C)C)cc2)nn1`, the inhibition is 17.6%.

As for `COc1ccc2[nH]c(C)c(CCN(Cc3cccs3)C(=S)Nc3ccccc3OC)c2c1`, the inhibition is 43.2%.

As for `COc1ccc(CN2CN(C(C)C)CSC2=S)cc1`, the inhibition is 34%.

For the compound `CCOc1ccc(NCCC(=O)c2ccc3c(c2)OCO3)cc1`, the inhibition is 63.8% (active).

On to `O=C(c1ccc(O)cc1)c1ccc(C(=O)O)c(C(=O)O)c1`, for which the inhibition was -15.8%.

In the case of `O=C1/C(=C\Nc2ccccc2)CCN1c1ncccn1`, the inhibition was 3.1%.

With `COc1cc(/C=N/O)cc(Br)c1OCc1cccc(Cl)c1`, the inhibition is -39.5%.

For `COc1ccc(C(C)=O)cc1COC(=O)Cn1cnc2ccccc2c1=O`, the inhibition was 41.4%.

Regarding `Cc1nc2ccc(C(=O)N3CCSCC3)cc2s1`, the inhibition was 0.6%.

Turning to `CC(C)C(=O)Nc1nnc(Sc2ccc(N(C)C)cc2)s1`, the inhibition is -3.9%.

In the case of `C=CCN(C(=O)Nc1ccc2oc(C)nc2c1)c1ccccc1`, the inhibition is 22.8%.

Take `Cc1cc2c(cc1C)N(C(=O)CN1C(=O)c3ccccc3C1=O)C(C)(C)c1ssc(=S)c1-2`: the inhibition is 78.2% (active).

In the case of `CCCCc1nc2ccccc2c(=O)n1NC(=O)c1c(O)c2cccc3c2n(c1=O)CC3`, the inhibition was 20.8%.

Regarding `O=S(=O)(Cc1cc(Sc2ccccc2)nc(-c2ccccc2)n1)c1ccccc1`, the inhibition was 52.5% (active).

`N#Cc1cccc(NC(=O)CCC2CCCC2)c1`: the inhibition is 56.8% (active).

Take `Cc1nnc(SCc2nc3ccccc3nc2C)s1`: the inhibition is -5.7%.

In the case of `Cc1nnc(SCC(=O)N/N=C/c2cn(-c3ccccc3)nc2-c2ccc(F)cc2)n1-c1ccccc1`, the inhibition is 29.6%.

On to `CCN(c1ccccc1)S(=O)(=O)c1cccc(C(=O)O)c1`, for which the inhibition is 33.3%.

For the compound `Cc1onc(-c2ccccc2)c1C(=O)N1CCOCC1`, the inhibition was -1.3%.

As to `Cc1cc(C(=O)N2CCN(c3ccccn3)CC2)c(C)o1`, the inhibition is 12.4%.

Take `Cc1ccc(NC(=S)NC(=O)c2ccc(-c3ccccc3)cc2)c(C)c1`: the inhibition was 19%.

Take `COc1ccc2c(c1)CCc1c(C(=O)N3CCCC3)noc1-2`: the inhibition is -6.1%.

`Nc1c(C(=O)NCc2ccccc2)nnn1Cc1cccc(Cl)c1`: the inhibition is 19.3%.

In the case of `Cn1c(=O)oc2cc(S(=O)(=O)N3CCC(C(=O)Nc4ccc(OC(F)(F)F)cc4)CC3)ccc21`, the inhibition is -62.7%.

As to `CC(C)C1N=C2c3ccccc3N=C(SCC(=O)c3ccc(O)c(O)c3)N2C1=O` (stereo unspecified), the inhibition is 51.3% (active).

On to `CCS(=O)(=O)n1nc(-c2ccc(OC)cc2)nc1SC`, for which the inhibition was 42.2%.

With `Cc1ccc2nc(SC(C)C(=O)NCc3ccco3)[nH]c2c1` (stereo unspecified), the inhibition is 44.2%.

As for `Cc1cccc(CSc2nnc(NC(=O)CSc3nnc(C)s3)s2)c1`, the inhibition was -12%.

For `Cc1ccc(C)c(N2CCN(S(=O)(=O)c3ccc4c(c3)oc(=O)n4C)CC2)c1`, the inhibition is 88.4% (active).

Take `Cc1ccc2c(c1)C(O)(CC(=O)c1cccnc1)C(=O)N2` (stereo unspecified): the inhibition is 8.4%.

Consider `COc1ccc(NC(=O)CSc2nc(NS(=O)(=O)c3ccc(C)cc3)cc(=O)[nH]2)cc1`, for which the inhibition was 91.7% (active).

Consider `CCC1CCCCN1CCCNC(=O)C1CCC(Cn2c(=O)[nH]c3ccccc3c2=O)CC1` (stereo unspecified), for which the inhibition was 1.7%.

Regarding `CSCC[C@H](NC(=O)NCCc1ccc(F)cc1)C(=O)O`, the inhibition was 14.5%.

With `CC(CNc1ccc([N+](=O)[O-])cc1)NC(=O)c1ccccc1Br` (stereo unspecified), the inhibition is 70.7% (active).

For `Cc1ccc(Cc2cnc(NC(=O)/C(C#N)=C/c3ccc(-c4cccc([N+](=O)[O-])c4)o3)s2)cc1`, the inhibition was 25.6%.

As to `CCN1CCC(=NNC(=O)c2ccc(C)c([N+](=O)[O-])c2)CC1`, the inhibition is 7.3%.

For the compound `Cc1ccc(C(=O)N2CCN(C3CCCCC3)CC2)s1`, the inhibition is 25.8%.

For `O=C(CN1CCN(CC(=O)Nc2ccc3c(c2)OCO3)CC1)Nc1ccc(F)cc1`, the inhibition is 33.1%.

Take `COC(=O)Nc1sc2nc(C)cc(C)c2c1-n1cccc1`: the inhibition was 55.1% (active).

Regarding `Cc1cc(C(=O)NCCCc2ccccc2)no1`, the inhibition was 2.4%.

On to `CC(=O)N(CC1CCCO1)C1(C(=O)NC2CCCC2)CCCCC1` (stereo unspecified), for which the inhibition was -7.3%.

For `O=C(Oc1ccc2c(c1)CCC2)N1CCOCC1`, the inhibition was 0.4%.

For `Fc1cnc(N2CCOCC2)nc1NCc1ccccc1`, the inhibition was -1.5%.

Regarding `COc1ccc(-n2nnnc2SCC(=O)c2ccc(OC)c(OC)c2)cc1`, the inhibition was 45.6%.

With `Cc1ccc(SCC(=O)c2sc(-c3ccccc3)nc2C)cc1`, the inhibition is 83.6% (active).

For `Cc1cc(OC(=O)c2ccc(Cl)cc2)cc(=O)n1C`, the inhibition is 32%.

`Cc1ccc(C(=O)N/C(=C/C=C/c2ccccc2)C(=O)NCc2ccco2)cc1`: the inhibition is 36%.

As for `CSCCC(NC(=O)c1ccco1)C(=O)OCC(=O)Nc1ncc(Cl)c(C)c1Cl` (stereo unspecified), the inhibition is 24.2%.

As to `N#CC1=C(N)Oc2n[nH]c(CSc3ccccc3)c2C12C(=O)Nc1ccccc12` (stereo unspecified), the inhibition was 24.3%.

For the compound `Cc1ccccc1-c1ccc(Nc2ccc(C(=O)N3CCOCC3)cc2)nn1`, the inhibition was 34.1%.

On to `S=C(NCc1ccc(Cl)cc1)NC12CC3CC(CC(C3)C1)C2`, for which the inhibition was 49.3%.

Turning to `Cc1ccc(-c2nn(-c3ccccc3)cc2CN(Cc2ccccc2)C(=O)CCC(=O)O)o1`, the inhibition is 65.1% (active).

As to `CCOc1ccc(-c2nnc(-c3ccco3)o2)cc1`, the inhibition is 31.6%.

Consider `CCc1c(C)nc2cc(-c3cccs3)[nH]n2c1=O`, for which the inhibition is 30.3%.

Consider `O=C1Nc2ccc(Br)cc2/C1=N/N=C/C1=C(N2CCOCC2)C(=C\c2ccccc2)/CC1`, for which the inhibition was 84.9% (active).

`CN1CCC2(CC1)NC(=O)NC2=O`: the inhibition is -9.5%.

For `C=CCNC(=O)c1csc(-c2ccccc2)n1`, the inhibition was 35.2%.

In the case of `Cc1nn(C)c(Oc2ccc(Cl)cc2)c1C=O`, the inhibition was 0%.

Take `O=S(=O)(NCCNS(=O)(=O)c1ccccc1)c1ccccc1`: the inhibition is 34.1%.

Regarding `C/C(=C\C(=O)c1cccnc1)Nc1ccc(C)c(C)c1`, the inhibition was 12.9%.

Turning to `COc1cc(-c2nc(-c3ccncc3)no2)cc(OC)c1OC`, the inhibition was 76.6% (active).

As to `Cc1cc(C)n(C(=O)c2ccc(C)c(S(=O)(=O)N3CCOCC3)c2)n1`, the inhibition was 66.3% (active).

As to `COc1ccc2c(c1OC)C(=O)N(c1ncn[nH]1)C2`, the inhibition is -23.9%.

On to `O=C(NC1CC1)c1ccc2c(c1)NC(=O)c1ccccc1S2`, for which the inhibition is 11.1%.

`O=C(CCN1C(=O)COc2ccccc21)NCCCN1CCN(c2ccc(F)cc2)CC1`: the inhibition is 3.9%.

For the compound `Clc1ccccc1CSc1nnc(-c2ccco2)c(-c2ccco2)n1`, the inhibition was 38.8%.

Regarding `O=C(O)CC(Cn1cnnn1)c1ccccc1` (stereo unspecified), the inhibition was -8.1%.

Regarding `Cc1nc(NC2=NC(C(=O)Nc3ccc(Cl)cc3)CC(=O)N2)nc2ccccc12` (stereo unspecified), the inhibition is 1.6%.

As to `CCn1c(SCC(=O)c2ccc3ccccc3c2)nnc1-c1cccs1`, the inhibition is 3.9%.

As to `CCOC(=O)c1ccc(NC(=O)CSc2nnc(COc3ccccc3OC)n2C)cc1`, the inhibition is 11.7%.

Turning to `COc1ccc(NC(=O)c2cccc(NC(=O)c3ccco3)c2)c(OC)c1`, the inhibition was -50.5%.

As to `N#C/C(=C(/O)Cc1cccc2ccccc12)c1nc2ccccc2s1`, the inhibition is 76.6% (active).

For `CC(=O)C1C(c2cccc(Oc3ccccc3)c2)NC(=O)NC1(O)C(F)(F)F` (stereo unspecified), the inhibition was 0.7%.

Consider `Cc1ccccc1NC(=O)C(C)c1ccc(-c2ccccc2)c(F)c1` (stereo unspecified), for which the inhibition was 67.2% (active).

For the compound `Nn1c(Cc2cccc3ccccc23)nnc1SCC(=O)N1CC(=O)Nc2ccccc21`, the inhibition was -64.6%.

As to `CCOc1ccc(C(CC(=O)O)NC(=O)COc2ccccc2)cc1` (stereo unspecified), the inhibition is 5.2%.

Turning to `COc1ccc(C(=O)Nc2cc(C)ccc2NC(=O)COc2ccccc2)cc1`, the inhibition was 6.9%.
